Vif-A3G inh: Vif-A3G binding inhibition | HeLa A3G-eYFP + Vif (tagged APOBEC3G with the HIV-1 protein that degrades it), YFP fluorescence, overnight | Potency, µM (highest dose often 46.1 µM), without a hit: at the top dose activity, negative = active, usual class: inhibitors | actives 0.076% (n = 410,000); further: potency means the concentration at half of the fitted maximal effect; on the % scale 0 is the no-effect control and ±100 the full control effect; nearly all actives have a fitted effect of over 60% in size
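Read-out is eYFP fluorescence (Ex 488/Em 500-530) from Vif-expressing HeLa A3G-eYFP cells; more signal means A3G escaped Vif-mediated degradation. Cells plated overnight, compound pinned in, incubated overnight at 37 deg C.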
PKM2 act: PKM2 (human) enzyme activation; purified PKM2, Kinase-Glo ATP luminescence, activation; response scale: 0% is enzyme alone, no compound; AID 1631; Potency, µM (highest dose often 57.5 µM), for the others: at the top dose activation, most hits filed as activators; actives 0.34% (n = 260,000); P14618; further: potency means the concentration at half of the fitted maximal effect; on the % scale 0 is the no-effect control and ±100 the full control effect; nearly all actives have a fitted effect of over 55% in size
Target sequence (P14618 whole entry, looked up): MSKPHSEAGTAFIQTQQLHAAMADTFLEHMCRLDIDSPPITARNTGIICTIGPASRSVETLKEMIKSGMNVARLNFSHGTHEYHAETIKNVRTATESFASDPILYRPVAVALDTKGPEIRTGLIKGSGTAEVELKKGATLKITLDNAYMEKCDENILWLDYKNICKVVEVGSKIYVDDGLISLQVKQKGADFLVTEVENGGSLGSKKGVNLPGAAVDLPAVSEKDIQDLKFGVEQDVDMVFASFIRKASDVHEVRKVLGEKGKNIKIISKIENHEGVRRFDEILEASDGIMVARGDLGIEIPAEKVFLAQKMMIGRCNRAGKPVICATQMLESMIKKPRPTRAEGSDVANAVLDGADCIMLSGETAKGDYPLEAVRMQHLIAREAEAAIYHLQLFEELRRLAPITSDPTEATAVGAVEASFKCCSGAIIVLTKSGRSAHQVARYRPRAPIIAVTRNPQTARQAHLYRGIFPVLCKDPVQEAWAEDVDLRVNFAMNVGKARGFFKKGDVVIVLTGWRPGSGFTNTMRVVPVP
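Purified hPK-M2 (>95%) run at intermediate activity with 0.1 mM ADP and 0.5 mM PEP in 50 mM imidazole pH 7.2, KCl, MgCl2; 1 h room temperature. ATP formed read by Kinase-Glo luminescence; normalized to uninhibited and no-enzyme controls.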
RGS12 GoLoco inh: inhibitors of human Gai1-RGS12 GoLoco interaction (red fluorophore) | actives 0.44% (n = 230,000) | P63096 | Gai1:RGS12 GoLoco peptide FP, rhodamine, 10 min | Potency, µM (doses to about 61.6 µM), inactives show top-dose activity, negative = inhibition, hits mostly inhibitors; active means well fitted inhibition curve with a large enough effect, not every such curve was filed as active; inactive means no such curve, though single readings can be large or run the other way; further: potency means the concentration at half of the fitted maximal effect; on the % scale 0 is the no-effect control and ±100 the full control effect; nearly all actives have a fitted effect of over 30% in size
KAT2A inh: GCN5L2 (KAT2A) acetyltransferase inhibition | Q92830 | GCN5L2 HAT assay, ThioGlo1 CoA-SH fluorescence | Potency, µM (top dose mostly 58.9 µM), inactives show at the top dose activity change, negative = inhibition, actives largely listed as inhibitors | actives 0.21% (n = 390,000) | AID 504327; further: potency means the concentration at half of the fitted maximal effect; on the % scale 0 is the no-effect control and ±100 the full control effect
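GCN5L2 (20 nM) in 50mM HEPES pH 7.5, 0.1mM EDTA, 0.01% Tween-20 preincubated 15 min with compounds at room temperature. Reaction started with H3(1-25) 75uM, acetyl-CoA 70uM, ThioGlo1 50uM; CoA-thiol fluorescence (Ex340/Em540) read at 0 and 20 min.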
IL-2 act: activates IL-2 in a cell-based reporter assay | actives 0.065% (n = 360,000) | activation, % (series mostly up to about 46 µM) | IL-2 activation reporter assay, cell-based qHTS; stimulated with anti-CD3/CD4/CD28 beads; in transgenic mouse T cells | AID 652025; in the data active means activation above about 50%; inconclusive means mostly about 30% to 49%; further: 0% is about no effect
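Quantitative HTS in unstimulated transgenic mouse T cells, with memory T cells as non-tolerant control and PMA/ionomycin as tolerance-bypass control. Compound pretreatment lasted 60 minutes before 18 h bead stimulation; EGFP/DsRed fluorescence read.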
Vif-APOBEC3F blk: blocks the Vif interaction with APOBEC3F; actives 0.2% (n = 390,000); AID 602313; Potency, µM (titrated, usually from 46.1 µM), for the others: at the top dose activity, negative = active; HeLa A3F-eYFP + Vif (tagged APOBEC3F with the HIV-1 protein that degrades it), YFP fluorescence increase; further: potency means the concentration at half of the fitted maximal effect; % of control where 0% means no effect; nearly all actives have a fitted effect of over 65% in size
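HeLa cells stably expressing A3F-eYFP plus Vif, plated and incubated overnight at 37 deg C, then exposed to compounds overnight at 37 deg C. Blocked degradation read as raised yellow fluorescence (Ex 488/Em 500-530).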
* marks the source's active call; other numbers are inactive results; ? = inconclusive; / = not tested or not shown; ! = a repeat was not active; [ ] = dose if it differs, or a comment. Rows were chosen to be rich in hits. Some 0.77% of all compounds tested hit in one or more screens of this group. Unless noted, the call rests on the fitted dose curve; in most records, active means well fitted curve in the direction sought with a large enough effect; inconclusive means small, poorly fitted or top-dose-only effect, or another doubt; inactive means no such curve, though single readings can be large; an effect the other way counts as inactive or inconclusive.

SMILES | Vif-A3G inh | PKM2 act | RGS12 GoLoco inh | KAT2A inh | IL-2 act | Vif-APOBEC3F blk
Cc1ccccc1NC(=O)/C=C/c1cccs1 | -1% | -13% | -2% | -1% | -1 | 3%
Cc1ccc(-c2nn(-c3cccc(F)c3)cc2CN(Cc2nccn2C)C(C)C)o1 | -5% | ? | -27% | -5% | -5 | ?
Fc1ccc(-c2cnn3c(-c4ccncc4)ccnc23)cc1 | 2% | -4% | 7% | -23% | 4 | -9%
C[n+]1ccc(/C=C/c2c[nH]c3ccc(F)cc23)cc1 | 8.9µM* | / | / | -22% | 95* | 10µM*
Cc1cc(C)c2sc(NNC(=O)C3COc4ccccc4O3)nc2c1 (centres undefined) | -11% | -7% | 8% | 3% | 0 | -1%
COc1ccc(OCC(=O)N2CCc3ccccc32)c([N+](=O)[O-])c1 | -1% | / | / | / | -3 | 0%
O=C(NCc1ccccn1)c1c(O)c2cccc3c2n(c1=O)CC3 | -1% | 8.9µM* | -4% | -4% | 0 | -7%
COc1cccc2cc(-c3nc(-c4cccs4)cs3)c(=O)oc12 | -16% | 1% | 10% | -6% | 76* | ?
Cc1cc(C)cc(C(=O)N(C)[C@H](Cc2ccc(-c3ccccc3)cc2)C(=O)N[C@@H](Cc2c[nH]c3ccccc23)C(=O)O)c1 | / | / | 5% | 32µM*! | / | /
C=CCSc1ccccc1C(=O)Nc1ncn[nH]1 | 1% | -4% | / | -4% | 2 | 2%
Cc1ccccc1N=Cc1cccc(O)c1O | -15% | 17% | -19% | -19% | -1 | 3%
CCOC(=O)c1c(NC(=O)CSc2nnc(Cc3ccccc3)o2)sc(C(C)=O)c1C | 0% | 1% | 8% | -4% | -3 | 3%
C=CCNC(=O)C(C#N)c1nc2ccccc2nc1N1CCN(Cc2ccccc2)CC1 (centres undefined) | 2% | -3% | -1% | -4% | 67* | ?
COc1ccc(NC(=S)c2ccccc2)cc1 | -4% | -7% | 13% | -2% | 0 | 2%
c1ccc(Cn2nnc3c(N4CCCC4)ncnc32)cc1 | -6% | 16µM* | 4% | -5% | -1 | -8%
Cc1ccc2[nH]c(C)c(/C=C/c3cc[n+](C)cc3)c2c1 | 1.3µM* | / | / | -9% | 159* | -372%
CC(C)(C)NC(=O)CSc1nncn1NCc1ccccc1 | -7% | 2% | 11% | 3% | -3 | -4%
O=c1oc2c(CN3CCN(CCO)CC3)c(O)ccc2cc1-c1ccccc1 | 5% | / | / | 32µM* | / | 3%
Nc1c(C(=O)N/N=C/c2ccc(F)cc2)oc2nc(-c3ccccc3)cc(-c3ccco3)c12 | ? | -6% | 10% | -12% | 230* | ?
COc1cc(/C=C2\SC(=S)N(NC(=O)c3ccncc3)C2=O)ccc1O | -9% | 0% | 268% | -8% | -5 | -11%
O=C(NCc1cccs1)C1CCN(S(=O)(=O)c2ccc(Br)s2)CC1 | -2% | 27% | 4% | 4% | 4 | 4%
CC(C)N1C(=O)CC2(CC[N+](C)(CCOC(=O)C(c3ccccc3)c3ccccc3)CC2)C1=O (centres undefined) | -5% | 8% | 11µM* | ? | 2 | -2%
O=c1[nH][nH]c(=S)n1C1CCCCC1 | 2% | -77% | -32% | 16µM* | 0 | -7%
c1ccc(Cn2nnc3c(N4CCc5ccccc5C4)ncnc32)cc1 | -3% | 14µM* | 6% | -7% | 1 | -2%

Screening data (PubChem)
